According to PMC5540273 (PLoS ONE, 2017):

Tests used:
Details in all cases: concentration: 1 μM, replicates: in singlicate; n = 1
TAK1 = system: T1, TAK1
T1 construct: gene MAP3K7

TAOK1 = system: TAOK1
TAOK2 = system: TAOK2
TAOK3 = system: TAOK3
TBK1 = system: TBK1
TEC = system: TEC
TESK1 = system: TESK1
TGFBR1 = system: TGFBR1
TGFBR2 = system: TGFBR2
TIE1 = system: TIE1
TIE2 = system: T2, TIE2
T2 construct: gene TEK

TLK1 = system: TLK1
TLK2 = system: TLK2
TNIK = system: TNIK
TNK1 = system: TNK1
TNK2 = system: TNK2
TNNI3K = system: TNNI3K
TRKA = system: T3, TRKA
T3 construct: gene NTRK1

TRKB = system: TRKB
TRKC = system: T4, TRKC
T4 construct: gene NTRK3
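Note: KINOMEscan kinase panel screen.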

SMILES | %Inh (TAK1) [%] | %Inh (TAOK1) [%] | %Inh (TAOK2) [%] | %Inh (TAOK3) [%] | %Inh (TBK1) [%] | %Inh (TEC) [%] | %Inh (TESK1) [%] | %Inh (TGFBR1) [%] | %Inh (TGFBR2) [%] | %Inh (TIE1) [%] | %Inh (TIE2) [%] | %Inh (TLK1) [%] | %Inh (TLK2) [%] | %Inh (TNIK) [%] | %Inh (TNK1) [%] | %Inh (TNK2) [%] | %Inh (TNNI3K) [%] | %Inh (TRKA) [%] | %Inh (TRKB) [%] | %Inh (TRKC) [%]
O=C(NCCNc1ccnc(Nc2ccc(F)cc2)n1)Nc1ccc2c(c1)OCO2 [GSK1379882] | 0 | 0 | 0 | 0 | 30 | 4 | 96.3 | 0 | 0 | 0 | 0 | 22 | 20 | 0 | 0 | 9 | 0 | 4 | 0 | 17
Cl.NS(=O)(=O)c1cccc(Nc2cc(-c3ccc(F)cc3)n[nH]2)c1 [GW824645] | 0 | 0 | 36 | 13 | 35 | 0 | 6 | 23 | 1 | 0 | 2 | 0 | 0 | 45 | 0 | 0 | 0 | 40 | 44 | 31
Nc1nc(N)c2nc(-c3ccccc3)[nH]c2n1 [SKF-12778] | 4 | 16 | 0 | 17 | 16 | 7 | 12 | 0 | 3 | 26 | 0 | 0 | 0 | 4 | 0 | 13 | 28 | 52 | 9 | 0
COc1ccc(-c2cc3c(C)nc(N)nc3n([C@H]3CC[C@H](OCCO)CC3)c2=O)cn1 | 19 | 0 | 0 | 0 | 6 | 0 | 6 | 0 | 3 | 0 | 0 | 14 | 0 | 0 | 34 | 0 | 1 | 0 | 0 | 0
COc1cccc(C2=C(N(C)c3ccccc3)C(=O)NC2=O)c1 [SB-334865] | 0 | 0 | 0 | 0 | 3 | 2 | 24 | 29 | 10 | 0 | 0 | 4 | 4 | 0 | 0 | 19 | 11 | 0 | 0 | 23
O=C(NCc1cccs1)c1cc(C(=O)c2c(Cl)cccc2Cl)c[nH]1 [GW823670] | 0 | 0 | 7 | 0 | 6 | 0 | 0 | 27 | 0 | 8 | 2 | 0 | 0 | 5 | 26 | 0 | 0 | 0 | 0 | 0
CCn1c(-c2nonc2N)nc2ccccc21 [SB-693162/GW549034] | 33 | 0 | 0 | 3 | 34 | 0 | 14 | 53 | 0 | 56 | 0 | 5 | 0 | 0 | 0 | 0 | 0 | 20 | 43 | 15
CN1C(=O)C(Nc2cc(Cl)c(O)c(Cl)c2)=C(c2ccc(Cl)cc2)C1=O [SB-404321] | 0 | 0 | 0 | 0 | 4 | 0 | 0 | 6 | 0 | 0 | 0 | 0 | 0 | 0 | 22 | 0 | 0 | 52 | 36 | 10
COc1cc(Nc2nccc(N3CCC(NC(=O)C4COc5ccccc5O4)C3)n2)cc(OC)c1OC (stereo not shown) [GSK1379761] | 7 | 11 | 0 | 5 | 0 | 0 | 33 | 12 | 0 | 17 | 0 | 8 | 0 | 0 | 28 | 6 | 0 | 77 | 31 | 61
CCCNC(=O)Nc1ccc(Oc2ncnc3ccn(C)c23)cc1 | 22 | 0 | 0 | 0 | 13 | 1 | 0 | 8 | 0 | 0 | 7 | 3 | 0 | 18 | 0 | 0 | 0 | 0 | 0 | 13
COC(=O)c1c(-c2ccccc2)c2cc(Br)ccc2c(=O)n1Cc1ccc(NC(=O)CCC(=O)O)cc1 | 19 | 0 | 0 | 0 | 22 | 10 | 39 | 10 | 0 | 0 | 0 | 19 | 0 | 0 | 17 | 0 | 0 | 0 | 0 | 35
Nc1nc(-c2ccccc2F)c(-c2ccnc3ccccc23)s1 [GW560459] | 0 | 0 | 0 | 0 | 20 | 0 | 12 | 16 | 0 | 0 | 3 | 0 | 0 | 65 | 0 | 3 | 94.1 | 0 | 26 | 31
Nc1n[nH]c2ncc(-c3ccccc3)cc12 [SB-517081] | 0 | 0 | 9 | 2 | 13 | 6 | 37 | 0 | 0 | 18 | 0 | 0 | 2 | 1 | 0 | 21 | 12 | 17 | 37 | 31
Cc1nn2c(=O)cc(N3CCOCC3)nc2n1Cc1cccc(Cl)c1Cl [GSK2342769] | 0 | 0 | 0 | 0 | 11 | 0 | 10 | 0 | 44 | 12 | 0 | 0 | 0 | 0 | 0 | 16 | 5 | 0 | 0 | 4
O=C1NC(=O)C(c2ccccc2)=C1Nc1cccc(O)c1 [SB-390534] | 0 | 30 | 22 | 18 | 14 | 0 | 13 | 6 | 0 | 22 | 13 | 26 | 98.4 | 16 | 5 | 0 | 4 | 0 | 0 | 37
CCc1ccc(-c2ccc3c(c2)-c2nn(C)cc2S(=O)(=O)N3C)cc1 | 0 | 0 | 37 | 0 | 0 | 0 | 2 | 1 | 0 | 0 | 0 | 35 | 0 | 38 | 14 | 0 | 0 | 0 | 0 | 0
COc1cc2ncn(-c3cc(OCc4ccc(S(C)(=O)=O)cc4)c(C(N)=O)s3)c2cc1OC [GW869979] | 0 | 18 | 0 | 0 | 34 | 12 | 0 | 0 | 0 | 0 | 0 | 5 | 0 | 37 | 5 | 18 | 0 | 50 | 31 | 44
FC(F)(F)c1ccc(-c2ncn(CCCN3CCOCC3)c2-c2ccncc2)cc1 [SB-217780] | 24 | 0 | 0 | 0 | 3 | 3 | 12 | 2 | 0 | 15 | 6 | 0 | 0 | 0 | 1 | 0 | 0 | 14 | 0 | 0
COc1ccc(-c2cc3c(C)nc(N)nc3n([C@H]3CC[C@H](O)CC3)c2=O)cn1 | 21 | 0 | 0 | 0 | 90 | 0 | 7 | 0 | 6 | 0 | 0 | 0 | 0 | 0 | 0 | 0 | 0 | 0 | 0 | 0
COc1ccc(-c2coc3ccc(-c4nnc(SCc5cccc(C#N)c5)o4)cc23)cc1 | 23 | 0 | 10 | 0 | 10 | 0 | 0 | 11 | 0 | 17 | 5 | 25 | 0 | 21 | 10 | 0 | 20 | 17 | 0 | 3
